Results reported in PubChem BioAssay.
Calls of active or inactive are those of the source.

These molecules were tested against Luciferin 4-monooxygenase (Photinus pyralis) (UniProt P08659) (assay: firefly luciferase enzyme inhibitors, primary screen, biochemical, luminescence, purified enzyme, 2006 set (AID 1141;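 further: cell-free assay with purified firefly luciferase at 100 ng per well in PBS; test concentration not given here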)). Settings: SteadyGlo luminescence, 30 min, higher = more signal, called active from +8 up or from −8 down.
Luciferin 4-monooxygenase (Photinus pyralis), sequence (P08659 whole entry, looked up): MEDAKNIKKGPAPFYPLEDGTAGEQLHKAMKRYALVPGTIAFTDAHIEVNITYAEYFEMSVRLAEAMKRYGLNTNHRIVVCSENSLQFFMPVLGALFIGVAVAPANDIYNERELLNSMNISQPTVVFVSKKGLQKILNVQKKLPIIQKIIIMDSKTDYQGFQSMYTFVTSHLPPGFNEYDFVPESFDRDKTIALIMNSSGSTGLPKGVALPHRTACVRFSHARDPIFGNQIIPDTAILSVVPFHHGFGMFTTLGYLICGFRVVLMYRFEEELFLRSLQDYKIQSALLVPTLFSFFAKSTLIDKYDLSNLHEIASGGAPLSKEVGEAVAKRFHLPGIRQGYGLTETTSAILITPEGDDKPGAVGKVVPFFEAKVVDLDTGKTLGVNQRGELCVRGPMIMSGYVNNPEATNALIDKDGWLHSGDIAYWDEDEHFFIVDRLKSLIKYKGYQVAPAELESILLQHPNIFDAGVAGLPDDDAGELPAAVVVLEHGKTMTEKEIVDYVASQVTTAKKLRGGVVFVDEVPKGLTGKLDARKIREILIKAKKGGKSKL

z-score, inactive:
CO[C@H]1COC(=O)CCC[C@H](C)[C@H](OC)COC(=O)CC=C[C@@H]1C -0.981
COC(=O)[C@H](CCSC)NC(=O)CC=C[C@@H](C)CO -0.08
C[C@H]1CC[C@@H](C(=O)O)N[C@@H]1c1cccc(N2CCCC2=O)c1 -1.21
C#CCCCON=C1C[C@@H](O)[C@@H](O)[C@@H]2[C@@H]3C(=O)N([C@@H](C)c4ccccc4)C(=O)[C@@H]3CC[C@@H]12 0.993
COC(=O)[C@H](C)NC(=O)CCC1CC(OC(=O)NCc2ccc3c(c2)OCO3)CC2(CCCC(COC(=O)NCc3ccccc3)O2)O1 (stereo not given in full) 0.464
CCOC(=O)CCN1C(=O)[C@H]2[C@H]3[C@H](O)[C@H](O)CC(=NNC(=O)OCC)[C@H]3CC[C@H]2C1=O 0.303
CC(C)(C)N1C(=O)[C@H]2[C@@H]3C(=CC[C@H]2C1=O)C(=O)[C@H]1O[C@H]1[C@H]3O -2.65
O=C1[C@H]2[C@H]3[C@H](O)[C@H](O)CC(=NO[C@@H]4O[C@H](CO)[C@@H](O)[C@H](O)[C@H]4O)[C@@H]3CC[C@H]2C(=O)N1C1CCCCC1 -0.33
COc1ccc(COC(=O)NN=C2C[C@@H](O)[C@@H](O)[C@@H]3[C@@H]4C(=O)N([C@@H](C)c5ccccc5)C(=O)[C@@H]4CC[C@@H]23)cc1 0.447
COc1ccc(COC(=O)NN=C2C[C@@H](O)[C@@H](O)[C@@H]3[C@@H]4C(=O)N(Cc5ccccc5)C(=O)[C@@H]4CC[C@@H]23)cc1 0.778
CC(C)[C@@H](OCc1ccccc1)[C@H](C)C=NO[C@@H](C)c1cn([C@H](CO)Cc2ccccc2)nn1 -0.197
CCOC(=O)[C@H](Cc1ccccc1)NC(=O)CCC1CC(OC(=O)NCc2ccc3c(c2)OCO3)CC2(CCCC(COC(=O)NCCOc3ccccc3)O2)O1 (stereo not given in full) 0.289
COC(=O)[C@H](C)NC(=O)CCC1CC(OC(=O)NCc2ccc3c(c2)OCO3)CC2(CCCC(COC(=O)NCCCN3CCCC3=O)O2)O1 (stereo not given in full) 0.906
O=C(NN=C1C[C@@H](O)[C@@H](O)[C@@H]2[C@@H]3C(=O)N(Cc4ccc5c(c4)OCO5)C(=O)[C@@H]3CC[C@@H]12)OCc1ccccc1 1.02
CCN1C(=O)[C@H]2[C@H]3[C@H](O)[C@H](O)CC(=NOCC[C@@H]4C=C[C@H](OC(C)=O)[C@@H](COC(C)=O)O4)[C@@H]3CC[C@H]2C1=O 0.838
COC(=O)[C@H](C)NC(=O)CCC1CC(OC(=O)NCc2ccc3c(c2)OCO3)CC2(CCCC(COC(=O)NCCC(C)C)O2)O1 (stereo not given in full) 0.977
CO[C@H]1COC(=O)CC=C[C@H](C)[C@H](OC)COC(=O)[C@@H](C)NC(=O)CC=C[C@@H]1C 1.14
O=C1C=C[C@@H](O)[C@@H]2[C@@H]3C(=O)N(Cc4ccccc4)C(=O)[C@@H]3CC[C@@H]12 -0.505
CCOC(=O)[C@H](Cc1ccccc1)NC(=O)CCC1CC(OC(=O)NCc2ccc3c(c2)OCO3)CC2(CCCC(COC(=O)NCCc3ccc(Cl)cc3)O2)O1 (stereo not given in full) -0.144
COc1ccc(-c2cnnc(CCCn3ccnc3-c3ccccc3)n2)cc1 0.313
CCOC(=O)NN=C1C[C@@H](O)[C@@H](O)[C@@H]2[C@@H]3C(=O)N(c4ccc(F)cc4F)C(=O)[C@@H]3CC[C@H]12 1.18
C#CCCCON=C1C[C@@H](O)[C@@H](O)[C@@H]2[C@@H]3C(=O)N(CC)C(=O)[C@@H]3CC[C@H]12 0.0384
COC(=O)[C@H](C)NC(=O)CCC1CC(OC(=O)NCc2cccc3ccccc23)CC2(CCCC(COC(=O)NCc3ccccc3)O2)O1 (stereo not given in full) 1.09
CC(=O)OC[C@H]1O[C@H](CC=NOC[C@@H](O)[C@H]2O[C@@H]3OC(C)(C)O[C@@H]3[C@H]2O)C=C[C@@H]1OC(C)=O 0.94

z-score, active:
C[C@H]1CC[C@@H](C(=O)O)N[C@@H]1c1ccc(C#Cc2ccccc2)cc1 -9.82
